The text below walks through data of PubChem BioAssay (NCI).

This is part of a sample that, as a whole, favours compounds with a hit. Of some 83,000 tested, about 20% had one in any assay.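 In brief: 96-well plates, 48 h treatment, single concentration, percent growth endpoint.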 Activity calls are given as the source filed them.

The test has as its system OVCAR-4 ovarian. Put plainly: NCI-60 one-dose screen, 48 h (100 = growth as untreated, 0 = no growth, -100 = all killed). Conditions: 10 µM unless noted. The protocol:
Growth inhibition of the OVCAR-4 human tumor cell line is measured as a screen for anti-cancer activity. Cells are grown in 96 well plates and exposed to the test compound for 48 hours. Compounds are tested at a single concentration, which is 10^-5 M for most compounds. The reported endpoint is percent growth (GI% or GIPRCNT), where numbers from 0 - 100% represent growth inhibition, and numbers from -100% - 0 represent cell death. For example, a value of 40 represents 60% growth inhibition. A value of 0 means no net growth occurred over the course of the experiment. A value of -40 indicates 40% of cells at the beginning of the experiment died by the end of the experiment. A value of -100 means all cells are dead at the end of the experiment.
NCI-60 Human Tumor Cell Lines Screen was performed using the standard one-dose NCI protocol, which is described in more detail at https://dtp.cancer.gov/discovery_development/nci-60/default.htm.
Compounds with GIPRCNT values below 10 were considered active. Activity score was based on GIPRCNT using the following formula: […]
Score is 0 for GIPRCNT values of 100 or above, 50 for GIPRCNT values of 0, and 100 for GIPRCNT values of -100.
On to `Cc1nc(N/N=C/c2cn(-c3ccccc3)nc2-c2cc3ccccc3oc2=O)sc1N=Nc1ccccc1`, for which the growth is 85.4% (inactive). For `CCN(CC)CCCNc1cc(OC)c(OC)c2cccnc12` the value was -10.1% (active); for `N#CC1=C(N)Oc2c(sc3c(F)cccc23)C1c1ccc([N+](=O)[O-])cc1` (stereo not given), 15.1% (inactive). For `CC(=O)Nc1sc2c(c1-c1nc3ccccc3s1)CNC2` the value was 33.4% (inactive); for `CC(=O)O[C@H]1CC[C@]2(C)[C@H]3CC=C4[C@@H]5CC(C)(C)CC[C@]5(C(=O)N5CCN(CCC#N)CC5)CC[C@@]4(C)[C@]3(C)CC[C@H]2C1(C)C`, -44.1% (active). Turning to `CN(C)c1ccc(C(=S)c2ccc(N(C)C)cc2)cc1`, the growth is 83% (inactive). For `Cc1ccc(S(=O)(=O)OCC#CCOS(=O)(=O)c2ccc(C)cc2)cc1` the value was 73.4% (inactive); for `CCOC(=O)c1nnn(-c2no[n+]([O-])c2-c2ccc(OC)cc2)c1COc1cccc2cccnc12`, 27% (inactive).

On to `CSc1ccc2c3c(n(CCCn4ccnc4)c(=O)c2c1)-c1ccccc1C3=O`, for which the growth is 71.8% (inactive).

In the case of `OC1CSSC1Cn1cnc2c(Nc3ccc(OCc4cccc(F)c4)c(Cl)c3)ncnc21` (stereo not given), the growth was 4.03% (active). As for `O=C(/C=C/C12c3ccccc3C(c3ccccc31)C1C(=O)NC(=O)C12)c1ccco1` (stereo not given), the growth was 53.4% (inactive).

Take `CCCCCc1ccc(S(=O)(=O)Nc2cc(-c3csc(NC(C)=O)n3)ccc2N2CCN(C)CC2)cc1`: the growth was 66% (inactive). For `COc1ccc2c(c1)oc1c(C)c3c(c(C)c12)C(=O)N(CCOS(C)(=O)=O)C3=O` the value was 100% (inactive). For `Cc1ccc(-c2csc(NC(=O)CSc3nc(N)cc(N)n3)n2)cc1`, the growth is 64% (inactive). For `COc1cc(/C=C/C(=O)N2CCN(C(=O)c3cc(OC)c(OC)c(OC)c3)CC2)ccc1OCCCOc1cc2c(cc1OC)C(=O)N1CCC[C@H]1C=N2` the value was 16% (inactive); for `CCOC(=O)c1cnn(CC(C)O)c1NC(=O)NCc1ccccc1C(F)(F)F` (stereo not given), 98.6% (inactive); for `CC(C)=CC(=O)N[C@H]1CC[C@]2(C)C3CC[C@]4(C)C(C(C)N(C)C)=CCC4C3CCC2[C@H]1O` (stereo not given in full), 7.83% (active). Take `O=C1NC(=O)C(c2coc3cc(Br)ccc23)=C1c1c[nH]c2ccccc12`: the growth is 77.5% (inactive). For `CCOC(=O)c1nnn(Cc2cc(=O)oc3ccc(O)cc23)c1C` the value was 109% (inactive); for `CCOC(=O)/C=C1\S/C(=N\Nc2cc(=O)[nH]c3ccc(Br)cc23)N(c2ccccc2)C1=O`, 58% (inactive); for `COc1cc(C=Nc2oc(-c3ccccc3)c(-c3ccccc3)c2C#N)cc(CN2CCCC2)c1O`, 95.5% (inactive). For `CCCc1cc(=O)oc2c(C(=O)CC(C)C)c(O)c(CC=C(C)C)c(O)c12` the value was 30.5% (inactive). For `CCCCNC(=O)c1ccc2c(c1)nc(-c1ccccc1)n2C1CCCCC1` the value was 102% (inactive). Take `COc1cc(N2C(=O)[C@H](Cl)C2c2ccc(SC)cc2)cc(OC)c1OC` (stereo not given in full): the growth is 48% (inactive). The figure for `CC(C)c1ccc2c(c1)CC[C@H]1[C@](C)(C(=O)OCC#CCN3CCCC3)CCC[C@]21C` is 64.4% (inactive); for `O=C(/C=C/c1cccc(Oc2ccccc2)c1)c1ccc(Nc2nc(Nc3ccc(F)cc3)nc(Nc3ccc(Cl)cc3)n2)cc1` it is 97.9% (inactive); for `COc1cc(/C=C/c2cc(/C=C/c3ccc(O)c(OC)c3)n(C(=O)Nc3ccc(Cl)cc3)n2)ccc1O` it is 13.3% (inactive). For `Cc1ccc(C)c2c1sc1nc(N3CCOCC3)c(C#N)c(=O)n12` the value was 76.8% (inactive). On to `CCOc1ccc(/C=C/C(=O)c2cccc(OCCCOc3cccc(C(=O)/C=C/c4ccc(OCC)cc4)c3)c2)cc1`, for which the growth was 69.1% (inactive). For `Cc1c2ncccc2nc2[nH]c3ccc(OCCN(C)C)cc3c12` the value was 27.5% (inactive). For `CC1(C)CC(=O)C2=C(C1)C(c1ccc(Cl)cc1)n1ncc(C#N)c1N2` (stereo not given), the growth is 96.3% (inactive).

As for `Cc1ccc(C(=O)c2ccc(CC(=O)N/N=C/c3cccc(O)c3O)n2C)cc1`, the growth is 29.1% (inactive). The figure for `O=C(/C=C/c1ccccc1Cl)c1cccc(OCCCCOc2cccc(C(=O)/C=C/c3ccccc3Cl)c2)c1` is 106% (inactive); for `C#Cc1cccc(NC(=O)C2CCCCN2C(=O)CCl)c1` (stereo not given) it is -66.9% [8.25 µM] (active); for `O=C(/C=C/C12c3ccccc3C(c3ccccc31)C1C(=O)NC(=O)C12)c1ccc(I)cc1` (stereo not given) it is 84.8% (inactive). The figure for `N#Cc1c(-c2ccc(Br)cc2)nc2c(N=Nc3ccc(S(N)(=O)=O)cc3)c(N)nn2c1N` is 61.2% (inactive); for `CN1C(=O)N2CN3CCCN(C3)CN3C(=S)NC1C23` (stereo not given) it is 102% (inactive). The figure for `CN(C)c1ccc(/C=C2\C=C(c3nc4ccccc4s3)OC2=O)cc1` is 81.7% (inactive).

With `Nc1nc2ccccc2c2c(=O)c3cc(Cl)ccc3sc12`, the growth was 87.9% (inactive). Turning to `CC1(C)N=C(N)N=C(N)N1c1ccc(S(=O)(=O)Nc2nccs2)cc1`, the growth was 104% (inactive).
